{"source": "PubChem BioAssay (NCATS)", "note": "Results filed as inconclusive are left out. A number with no mark means an inactive call. Calls of active or inactive are those of the source. Unless noted, the call rests on the fitted dose curve; in most records, active means well fitted curve in either direction with a large enough effect (not every such curve was filed as active); inconclusive means small, poorly fitted or top-dose-only effect, or another doubt; inactive means flat fitted curve, though single readings scatter.", "data": [{"molecular_target": "Cytochrome P450 1A2 (Homo sapiens) (UniProt P05177)", "sequence (P05177 whole entry, looked up)": "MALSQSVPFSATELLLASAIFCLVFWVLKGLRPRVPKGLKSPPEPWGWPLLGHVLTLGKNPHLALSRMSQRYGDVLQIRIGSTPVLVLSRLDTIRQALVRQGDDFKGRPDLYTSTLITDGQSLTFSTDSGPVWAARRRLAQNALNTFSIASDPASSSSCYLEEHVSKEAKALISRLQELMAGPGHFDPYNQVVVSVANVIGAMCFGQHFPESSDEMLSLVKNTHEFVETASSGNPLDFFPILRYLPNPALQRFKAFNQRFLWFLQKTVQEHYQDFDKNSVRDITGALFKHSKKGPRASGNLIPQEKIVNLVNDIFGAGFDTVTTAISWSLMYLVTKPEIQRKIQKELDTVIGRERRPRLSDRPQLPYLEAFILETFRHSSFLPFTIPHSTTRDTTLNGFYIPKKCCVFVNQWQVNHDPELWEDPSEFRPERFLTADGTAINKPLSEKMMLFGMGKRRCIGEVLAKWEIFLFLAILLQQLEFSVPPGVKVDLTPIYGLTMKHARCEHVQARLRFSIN", "assay": "p450-cyp1a2 (AID 410; calls by dose curve; further: potency means the concentration at half of the fitted maximal effect;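 on activity change, negative = inhibition: -100% = full effect of reference inhibitor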)", "details": "recombinant CYP1A2, luciferin-ME demethylation, luminescence; series mostly up to 57 µM; activity change, negative = inhibition: at the top concentration", "method_in_brief": "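Human CYP1A2 (20nM) demethylated Luciferin-ME at its Km (100uM) in 100mM KPO4. After 10 min compound preincubation, NADPH regeneration ran the reaction 60 min at room temperature. Luciferin was read by luminescence, normalized to 57 uM furafylline.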", "units": {"activity change, negative = inhibition": "%"}, "values": [{"compound": "CCNc1ncc2nc(-c3cn(C)c4ccccc34)c(=O)n(Cc3ccc(F)cc3)c2n1", "Potency": "15.8 µM (active)"}, {"compound": "N#CCCn1c(=O)c(-c2ccccc2)nc2cnc(Nc3ccccc3)nc21", "Potency": "0.794 µM (active)"}, {"compound": "COc1cccc(-c2nccc(NCc3cccnc3)n2)c1", "Potency": "0.158 µM (active)"}, {"compound": "CN(C)c1ncc2nc(-c3cccs3)c(=O)n(-c3ccccc3)c2n1", "Potency": "31.6 µM (active)"}, {"compound": "COc1ccc(-c2nc3cnc(OC)nc3n(C)c2=O)cc1", "Potency": "2.51 µM (active)"}, {"compound": "COc1ncc2nc(-c3cccs3)c(=O)n(Cc3ccc(F)cc3)c2n1", "Potency": "3.16 µM (active)"}, {"compound": "COc1cccc(Cn2c(=O)cnc3cnc(OC)nc32)c1", "Potency": "12.6 µM (active)"}, {"compound": "COCCn1c(=O)c(-c2cccs2)nc2cnc(OC)nc21", "Potency": "2.51 µM (active)"}, {"compound": "COc1ccc(CNc2ccnc(-c3c(C)noc3C)n2)c(OC)c1", "Potency": "1.26 µM (active)"}, {"compound": "COc1cccc(Cn2c(=O)cnc3cnc(OCc4ccccc4)nc32)c1", "Potency": "12.6 µM (active)"}, {"compound": "Cc1cnc(CNc2ncnc3ccc(-c4ccc5c(c4)OCO5)cc23)cn1", "Potency": "0.398 µM (active)"}, {"compound": "CNc1nc(-c2c(C)noc2C)nc2ccccc12", "Potency": "0.0501 µM (active)"}, {"compound": "N#Cc1cccc(-c2nccc(NCc3ccccc3)n2)c1", "Potency": "0.501 µM (active)"}, {"compound": "COc1ccccc1CNc1cc(-c2ccccc2C(F)(F)F)ncn1", "Potency": "15.8 µM (active)"}, {"compound": "COc1cccc(Cn2c(=O)c(-c3cccs3)nc3cnc(OCc4ccccc4)nc32)c1", "Potency": "1.58 µM (active)"}, {"compound": "c1ccc(CNc2ncncc2-c2ccc3c(c2)OCO3)cc1", "Potency": "0.126 µM (active)"}, {"compound": "Cc1noc(C)c1-c1nc(Nc2ccc(F)cc2)c2ccccc2n1", "Potency": "0.251 µM (active)"}, {"compound": "COc1ccc(CNc2ccnc(-c3ccccc3OC)n2)c(OC)c1", "Potency": "5.01 µM (active)"}, {"compound": "Cn1c(=O)c(-c2ccc(F)cc2)nc2cnc(N3CCOCC3)nc21", "Potency": "2.51 µM (active)"}, {"compound": "O=c1c(CCc2ccccc2)nc2cnc(N3CCOCC3)nc2n1CCc1ccccc1", "Potency": "25.1 µM (active)"}, {"compound": "N#Cc1ccccc1-c1ccc2ncnc(NC3CC3)c2c1", "Potency": "0.1 µM (active)"}, {"compound": "COc1cccc(Cn2c(=O)c(-c3cccs3)nc3cncnc32)c1", "Potency": "5.01 µM (active)"}, {"compound": "O=c1c(-c2ccc(F)cc2)nc2cncnc2n1-c1ccccc1", "Potency": "7.94 µM (active)"}, {"compound": "O=c1c(-c2ccc(Cl)cc2)nc2cnc(Nc3ccccc3)nc2n1C[C@H]1CCCO1", "Potency": "12.6 µM (active)"}, {"compound": "COc1ccccc1-c1cncnc1NCc1cnc(C)cn1", "Potency": "20 µM (active)"}, {"compound": "CN(C)Cc1ccccc1-c1nc(NC2CC2)c2ccccc2n1", "Potency": "5.01 µM (active)"}, {"compound": "CCNc1ncc2nc(-c3ccccc3)c(=O)n(CCOC)c2n1", "Potency": "3.16 µM (active)"}, {"compound": "CN(Cc1ccco1)c1ncnc2ccc(-c3ccccc3C#N)cc12", "Potency": "1 µM (active)"}, {"compound": "CCNc1ncc2nc(-c3ccc(F)cc3)c(=O)n(C[C@H]3CCCO3)c2n1", "Potency": "1.26 µM (active)"}, {"compound": "Cc1cnc(CNc2nc(-c3ccccc3C(F)(F)F)nc3ccccc23)cn1", "Potency": "12.6 µM (active)"}, {"compound": "CS(=O)(=O)Nc1cccc(-c2nccc(Nc3ccc(F)cc3)n2)c1", "Potency": "0.126 µM (active)"}, {"compound": "CCNc1ncc2nc(-c3cc(F)cc(F)c3)c(=O)n(CCc3ccccc3)c2n1", "Potency": "25.1 µM (active)"}, {"compound": "COc1cccc(-c2cc(NCc3ccccc3)ncn2)c1", "Potency": "2 µM (active)"}, {"compound": "c1ccc(CNc2ncncc2-c2cccnc2)cc1", "Potency": "2.51 µM (active)"}, {"compound": "COc1ccc(-c2nc3cnc(OC)nc3n(CCC#N)c2=O)cc1", "Potency": "6.31 µM (active)"}, {"compound": "N#Cc1cccc(-c2nccc(NCc3cccs3)n2)c1", "Potency": "0.251 µM (active)"}, {"compound": "Cc1ccccc1-c1cncnc1NCc1cccnc1", "Potency": "15.8 µM (active)"}, {"compound": "COc1ccc(Oc2ncc3nc(-c4cn(C)c5ccccc45)c(=O)n(C)c3n2)cc1", "activity change, negative = inhibition": -15.1}, {"compound": "CN(C)c1ccc(-c2cncnc2N(C)Cc2ccco2)cc1", "Potency": "0.631 µM (active)"}, {"compound": "COc1ncc2nc(-c3cn(C)c4ccccc34)c(=O)n(CCC#N)c2n1", "Potency": "5.01 µM (active)"}]}, {"tested_on": "not listed separately", "assay": "NFAT Signaling Pathway (AID 444);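 further: carbachol stimulus at about its EC50 of 1 µM final; on the % scale 0 is the no-effect control and ±100 the full control effect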", "details": "Jurkat NFAT-bla M1, carbachol, beta-lactamase ratio, 5 h; at 7.69 µM (top of the series) unless noted", "method_in_brief": "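Jurkat cells with NFAT-driven β-lactamase reporter and co-expressed M1 receptor, stimulated with carbachol (final 1 uM, ~EC50), compound titration, 5 h at 37 °C. CCF4 loaded 1 h at RT; 460/530 nm ratio gave %activity and AC50.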", "values": [{"compound": "CCNc1ncc2nc(-c3cn(C)c4ccccc34)c(=O)n(Cc3ccc(F)cc3)c2n1", "activity change, negative = inhibition": "2.58%"}, {"compound": "N#CCCn1c(=O)c(-c2ccccc2)nc2cnc(Nc3ccccc3)nc21", "activity change, negative = inhibition": "-16.9%"}, {"compound": "COc1cccc(-c2nccc(NCc3cccnc3)n2)c1", "activity change, negative = inhibition": "8.95%"}, {"compound": "CN(C)c1ncc2nc(-c3cccs3)c(=O)n(-c3ccccc3)c2n1", "activity change, negative = inhibition": "6.03%"}, {"compound": "COc1ccc(-c2nc3cnc(OC)nc3n(C)c2=O)cc1", "activity change, negative = inhibition": "-0.516%"}, {"compound": "COc1ncc2nc(-c3cccs3)c(=O)n(Cc3ccc(F)cc3)c2n1", "activity change, negative = inhibition": "8.73%"}, {"compound": "COc1cccc(Cn2c(=O)cnc3cnc(OC)nc32)c1", "activity change, negative = inhibition": "20%"}, {"compound": "COCCn1c(=O)c(-c2cccs2)nc2cnc(OC)nc21", "activity change, negative = inhibition": "15.6%"}, {"compound": "COc1ccc(CNc2ccnc(-c3c(C)noc3C)n2)c(OC)c1", "activity change, negative = inhibition": "8.32%"}, {"compound": "COc1cccc(Cn2c(=O)cnc3cnc(OCc4ccccc4)nc32)c1", "activity change, negative = inhibition": "-4.5%"}, {"compound": "Cc1cnc(CNc2ncnc3ccc(-c4ccc5c(c4)OCO5)cc23)cn1", "activity change, negative = inhibition": "14.2%"}, {"compound": "CNc1nc(-c2c(C)noc2C)nc2ccccc12", "activity change, negative = inhibition": "8.72%"}, {"compound": "N#Cc1cccc(-c2nccc(NCc3ccccc3)n2)c1", "activity change, negative = inhibition": "13.6%"}, {"compound": "COc1ccccc1CNc1cc(-c2ccccc2C(F)(F)F)ncn1", "activity change, negative = inhibition": "-8.05%"}, {"compound": "COc1cccc(Cn2c(=O)c(-c3cccs3)nc3cnc(OCc4ccccc4)nc32)c1", "activity change, negative = inhibition": "3.84%"}, {"compound": "c1ccc(CNc2ncncc2-c2ccc3c(c2)OCO3)cc1", "activity change, negative = inhibition": "7.28%"}, {"compound": "Cc1noc(C)c1-c1nc(Nc2ccc(F)cc2)c2ccccc2n1", "activity change, negative = inhibition": "11.3%"}, {"compound": "COc1ccc(CNc2ccnc(-c3ccccc3OC)n2)c(OC)c1", "activity change, negative = inhibition": "-9.22%"}, {"compound": "Cn1c(=O)c(-c2ccc(F)cc2)nc2cnc(N3CCOCC3)nc21", "activity change, negative = inhibition": "24.2%"}, {"compound": "O=c1c(CCc2ccccc2)nc2cnc(N3CCOCC3)nc2n1CCc1ccccc1", "activity change, negative = inhibition": "6.88%"}, {"compound": "N#Cc1ccccc1-c1ccc2ncnc(NC3CC3)c2c1", "activity change, negative = inhibition": "21.2%"}, {"compound": "COc1cccc(Cn2c(=O)c(-c3cccs3)nc3cncnc32)c1", "activity change, negative = inhibition": "-4.4%"}, {"compound": "O=c1c(-c2ccc(F)cc2)nc2cncnc2n1-c1ccccc1", "activity change, negative = inhibition": "11.8%"}, {"compound": "O=c1c(-c2ccc(Cl)cc2)nc2cnc(Nc3ccccc3)nc2n1C[C@H]1CCCO1", "activity change, negative = inhibition": "-7.53%"}, {"compound": "COc1ccccc1-c1cncnc1NCc1cnc(C)cn1", "activity change, negative = inhibition": "2.58%"}, {"compound": "CN(C)Cc1ccccc1-c1nc(NC2CC2)c2ccccc2n1", "activity change, negative = inhibition": "-22.4%"}, {"compound": "CCNc1ncc2nc(-c3ccccc3)c(=O)n(CCOC)c2n1", "activity change, negative = inhibition": "22.8%"}, {"compound": "CN(Cc1ccco1)c1ncnc2ccc(-c3ccccc3C#N)cc12", "activity change, negative = inhibition": "7.18%"}, {"compound": "CCNc1ncc2nc(-c3ccc(F)cc3)c(=O)n(C[C@H]3CCCO3)c2n1", "activity change, negative = inhibition": "12.6%"}, {"compound": "Cc1cnc(CNc2nc(-c3ccccc3C(F)(F)F)nc3ccccc23)cn1", "activity change, negative = inhibition": "12.8%"}, {"compound": "CS(=O)(=O)Nc1cccc(-c2nccc(Nc3ccc(F)cc3)n2)c1", "activity change, negative = inhibition": "2.44%"}, {"compound": "CCNc1ncc2nc(-c3cc(F)cc(F)c3)c(=O)n(CCc3ccccc3)c2n1", "activity change, negative = inhibition": "137% [activator] (active)"}, {"compound": "COc1cccc(-c2cc(NCc3ccccc3)ncn2)c1", "activity change, negative = inhibition": "13.6%"}, {"compound": "c1ccc(CNc2ncncc2-c2cccnc2)cc1", "activity change, negative = inhibition": "-2.51%"}, {"compound": "COc1ccc(-c2nc3cnc(OC)nc3n(CCC#N)c2=O)cc1", "activity change, negative = inhibition": "-4.16%"}, {"compound": "N#Cc1cccc(-c2nccc(NCc3cccs3)n2)c1", "activity change, negative = inhibition": "11.9%"}, {"compound": "Cc1ccccc1-c1cncnc1NCc1cccnc1", "activity change, negative = inhibition": "-14.1%"}, {"compound": "COc1ccc(Oc2ncc3nc(-c4cn(C)c5ccccc45)c(=O)n(C)c3n2)cc1", "activity change, negative = inhibition": "-8.09%"}, {"compound": "CN(C)c1ccc(-c2cncnc2N(C)Cc2ccco2)cc1", "activity change, negative = inhibition": "-8.48%"}, {"compound": "COc1ncc2nc(-c3cn(C)c4ccccc34)c(=O)n(CCC#N)c2n1", "activity change, negative = inhibition": "-2.23%"}]}]}
